Results filed as inconclusive are left out. Unless noted, calls come from the whole dose curve; as a rule, active = well fitted curve in either direction with a large enough effect (not every such curve was filed as active); inconclusive = small, poorly fitted or top-dose-only effect, or another doubt; inactive = flat fitted curve, though single readings scatter.
Tests used:
[1] = AP1 Signaling Pathway (AID 357); conditions: ME-180 AP-1-bla reporter, EGF-induced, beta-lactamase ratio, 5 h; at 17.2 µM (top of the series) unless noted; note: % is set by controls: 0 for no effect and ±100 for the full control effect
Outline: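 ME-180 cells with beta-lactamase reporter under AP-1 response element, stimulated with EC50 EGF; compounds tested in titration series, 5 h at 37 °C. CCF4 substrate added 2.5 h at room temperature; 460/530 nm emission ratio gave %activity and AC50.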

[2] = NFAT Signaling Pathway (AID 444); conditions: Jurkat NFAT-bla M1, carbachol, beta-lactamase ratio, 5 h; at 17.2 µM (top of the series) unless noted;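 note: carbachol stimulus at about its EC50 of 1 µM final; % is set by controls: 0 for no effect and ±100 for the full control effect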
Outline: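 Read-out: CCF4 FRET ratio (460 nm/530 nm) after 1 h RT dye loading, used for %activity and AC50 from titration series. Cells: Jurkat NFAT-β-lactamase/M1 line, treated with compound plus 1 uM carbachol for 5 h, 37 °C.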

[3] = Stat Signaling Pathway (AID 446); conditions: ME-180 SIE beta-lactamase reporter, IL-6 stimulated, 5 h; at 17.2 µM (top of the series) unless noted;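 note: ME-180 cervical cancer cells given 40 pM IL-6 alongside compound; SIE-controlled beta-lactamase reporter measured as 460/530 nm FRET emission ratio; % is set by controls: 0 for no effect and ±100 for the full control effect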
Outline: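 Screening format detects activators and inhibitors alike: ME-180 SIE-bla cells stimulated at 40 pM IL-6 for 5 hrs with compound, then dual-emission beta-lactamase read at 405 nm excitation.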

[4] = target: Glucocorticoid receptor (Homo sapiens) (UniProt P04150); assay: GR-GFP Redistribution (AID 450;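 active = compounds whose dose series gives a full or clear partial fitted curve of increased nuclear translocation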; note: potency is the fitted concentration of half-maximal effect)
Sequence of Glucocorticoid receptor (Homo sapiens) (P04150 whole entry, looked up): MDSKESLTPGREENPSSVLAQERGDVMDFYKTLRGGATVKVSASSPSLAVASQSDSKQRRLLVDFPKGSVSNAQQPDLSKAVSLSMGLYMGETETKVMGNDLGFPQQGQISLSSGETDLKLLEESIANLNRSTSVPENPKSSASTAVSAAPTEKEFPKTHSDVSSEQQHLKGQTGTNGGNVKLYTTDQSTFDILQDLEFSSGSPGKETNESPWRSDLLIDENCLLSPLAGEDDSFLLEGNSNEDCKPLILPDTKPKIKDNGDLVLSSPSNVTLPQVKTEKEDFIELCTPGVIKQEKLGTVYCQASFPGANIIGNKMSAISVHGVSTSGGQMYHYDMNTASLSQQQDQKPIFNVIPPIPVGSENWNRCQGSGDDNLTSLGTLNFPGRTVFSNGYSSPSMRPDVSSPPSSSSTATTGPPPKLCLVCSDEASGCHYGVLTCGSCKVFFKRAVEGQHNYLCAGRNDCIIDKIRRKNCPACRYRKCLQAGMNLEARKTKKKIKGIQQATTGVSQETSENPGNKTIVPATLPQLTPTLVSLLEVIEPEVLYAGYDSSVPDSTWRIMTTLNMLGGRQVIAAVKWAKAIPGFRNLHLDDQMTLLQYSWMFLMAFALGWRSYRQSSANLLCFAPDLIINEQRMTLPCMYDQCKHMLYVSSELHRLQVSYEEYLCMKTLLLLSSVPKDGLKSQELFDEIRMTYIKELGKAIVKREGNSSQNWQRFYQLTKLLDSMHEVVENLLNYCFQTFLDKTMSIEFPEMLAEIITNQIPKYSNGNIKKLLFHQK

O=c1c2c3c(sc2n2cnnc2n1C1CCCCC1)CCC3
inactive: activity change, negative = inhibition [1] -5.1% | activity change, negative = inhibition [2] -1.53% | activity, negative = inhibition [3] 22.2% | Potency [4] > 20.6 µM

COc1ccc[nH]c1=O
inactive: activity change, negative = inhibition [1] 14.3% | activity change, negative = inhibition [2] -4.63% | activity, negative = inhibition [3] 3.09% | Potency [4] > 20.6 µM

Cc1cc(=O)oc(C)c1C(=O)NCCc1ccccc1
inactive: activity change, negative = inhibition [1] 8.18% | activity change, negative = inhibition [2] -8.25% | activity, negative = inhibition [3] 14.6% | Potency [4] > 20.6 µM

Cn1c(SCC(=O)N2CCOCC2)nnc1-c1ccc(Cl)cc1Cl
inactive: activity change, negative = inhibition [1] -13.7% | activity change, negative = inhibition [2] -5.6% | activity, negative = inhibition [3] 5.04% | Potency [4] > 20.6 µM

Cc1ccc(C2C(C(=O)c3cc4ccccc4o3)=C(O)C(=O)N2CCN(C)C)o1 (centres undefined)
inactive: activity change, negative = inhibition [1] -1.56% | activity change, negative = inhibition [2] -18.1% | activity, negative = inhibition [3] -0.311% | Potency [4] > 20.6 µM

Cc1nc(NS(=O)(=O)c2ccccc2)sc1NC(=O)OC(C)C
inactive: activity change, negative = inhibition [1] 3.92% | activity change, negative = inhibition [2] -1.13% | activity, negative = inhibition [3] 3.96% | Potency [4] > 20.6 µM

O=C(NCCC1=CCCCC1)c1ccc(=O)oc1
inactive: activity change, negative = inhibition [1] -16% | activity change, negative = inhibition [2] -4.94% | activity, negative = inhibition [3] 7.23% | Potency [4] > 20.6 µM

CC1(C)Cc2c(C#N)c(SCc3nc4ccccc4[nH]3)nc(N3CCOCC3)c2CO1
inactive: activity change, negative = inhibition [1] -22.7% | activity change, negative = inhibition [2] 8.62% | activity, negative = inhibition [3] -16.1% | Potency [4] > 20.6 µM

COc1ccc(NC(=O)C2CSC3c4ccccc4C(=O)N23)cc1 (centres undefined)
inactive: activity change, negative = inhibition [1] -4.43% | activity change, negative = inhibition [2] -13% | activity, negative = inhibition [3] 4.23% | Potency [4] > 20.6 µM

O=C(Oc1ccccc1N1C(=O)CCC1=O)c1ccco1
inactive: activity change, negative = inhibition [1] 11.4% | activity change, negative = inhibition [2] 8.69% | activity, negative = inhibition [3] 1.19% | Potency [4] > 20.6 µM

Nc1ccc2oc3ncccc3c(=O)c2c1
inactive: activity change, negative = inhibition [1] 7.58% | activity change, negative = inhibition [2] 10.7% | activity, negative = inhibition [3] -3.84% | Potency [4] > 20.6 µM

CCOC(=O)C1=C(N)N2C(=O)CSC2=C(C(=O)OC)C1
inactive: activity change, negative = inhibition [1] -12.4% | activity change, negative = inhibition [2] 12.5% | activity, negative = inhibition [3] -25.6% | Potency [4] > 20.6 µM

Cn1ncc(N=Cc2ccccc2)c1C(N)=O
inactive: activity change, negative = inhibition [1] 5.51% | activity change, negative = inhibition [2] 6.04% | activity, negative = inhibition [3] 5.52% | Potency [4] > 20.6 µM

COn1c(=S)[nH]c2ccccc2c1=O
inactive: activity change, negative = inhibition [1] 20.1% | activity change, negative = inhibition [2] 11.2% | activity, negative = inhibition [3] 8.68% | Potency [4] > 20.6 µM

CN=c1sc2ccccc2n1CC(O)COc1ccccc1 (centres undefined)
inactive: activity change, negative = inhibition [1] -17.6% | activity change, negative = inhibition [2] -17.8% | activity, negative = inhibition [3] -0.403% | Potency [4] > 20.6 µM

COc1ccc(CC(=O)OCN2C(=O)c3ccccc3C2=O)cc1
inactive: activity change, negative = inhibition [1] 11.9% | activity change, negative = inhibition [2] -7.12% | activity, negative = inhibition [3] -0.768% | Potency [4] > 20.6 µM

CCCc1nnc(SCc2ccc(OCC)cc2)n1N
inactive: activity change, negative = inhibition [1] 4.67% | activity change, negative = inhibition [2] 7.42% | activity, negative = inhibition [3] 10.4% | Potency [4] > 20.6 µM

O=C1CCC(=O)N1CN(C(=O)c1ccco1)c1ccc(Cl)c(Cl)c1
inactive: activity change, negative = inhibition [1] -6.31% | activity change, negative = inhibition [2] -5.89% | activity, negative = inhibition [3] 11.1% | Potency [4] > 20.6 µM

COc1ccc(C2NC3=C(CCC3)C3(C#N)C(OC)(OC)N=C(N)C23C#N)cc1 (centres undefined)
inactive: activity change, negative = inhibition [1] -8.29% | activity change, negative = inhibition [2] 6.55% | activity, negative = inhibition [3] -5.86% | Potency [4] > 20.6 µM

CC(=O)Oc1ccc2c(C)cc(=O)[nH]c2c1
inactive: activity change, negative = inhibition [1] 8.38% | activity change, negative = inhibition [2] -13.4% | activity, negative = inhibition [3] -3.86% | Potency [4] > 20.6 µM

CCCn1nc(Oc2nc(SC)nc(N(C)C)n2)ccc1=O
inactive: activity change, negative = inhibition [1] 12.8% | activity change, negative = inhibition [2] -5.95% | activity, negative = inhibition [3] -17.7% | Potency [4] > 20.6 µM

CC(C)c1nc(N2CCOCC2)c(C#N)c2c1CCC2
inactive: activity change, negative = inhibition [1] -24.1% | activity change, negative = inhibition [2] -23.6% | activity, negative = inhibition [3] -8.37% | Potency [4] > 20.6 µM

O=C1C=C(O)CC(c2ccc(Cl)c(Cl)c2)C1 (centres undefined)
inactive: activity change, negative = inhibition [1] 7.55% | activity change, negative = inhibition [2] -10.9% | activity, negative = inhibition [3] -4.42% | Potency [4] > 20.6 µM

Cc1cc(C)n(CC(=O)c2ccccc2)c(=O)c1C#N
inactive: activity change, negative = inhibition [1] 17.1% | activity change, negative = inhibition [2] -3.95% | activity, negative = inhibition [3] -3.77% | Potency [4] > 20.6 µM

COC(=O)CSc1nc2c(c(=O)n(C)c(=O)n2C)n1CCC(C)C
inactive: activity change, negative = inhibition [1] 10.4% | activity change, negative = inhibition [2] -5.51% | activity, negative = inhibition [3] 6.93% | Potency [4] > 20.6 µM

COc1ccc(C(=O)c2ccc(N3CCOCC3)cc2)c(OC)c1
inactive: activity change, negative = inhibition [1] -17.3% | activity change, negative = inhibition [2] 13.3% | activity, negative = inhibition [3] 1.25% | Potency [4] > 20.6 µM

— PubChem BioAssay (NCATS)
